NPSR antag: qHTS Assay for Antagonists of the Neuropeptide S Receptor: cAMP Signal Transduction; actives 1% (n = 220,000); Potency, µM (series often up to 38.3 µM), for inactives: at the top dose activity change, negative = inhibition, usual class: inhibitors; CHO-NPSR cells, cAMP TR-FRET, antagonist mode; also: potency is read from the fitted curve at half-maximal effect; nearly all actives have a fitted effect of over 50% in size
Target sequence (Q6W5P4 whole entry, looked up): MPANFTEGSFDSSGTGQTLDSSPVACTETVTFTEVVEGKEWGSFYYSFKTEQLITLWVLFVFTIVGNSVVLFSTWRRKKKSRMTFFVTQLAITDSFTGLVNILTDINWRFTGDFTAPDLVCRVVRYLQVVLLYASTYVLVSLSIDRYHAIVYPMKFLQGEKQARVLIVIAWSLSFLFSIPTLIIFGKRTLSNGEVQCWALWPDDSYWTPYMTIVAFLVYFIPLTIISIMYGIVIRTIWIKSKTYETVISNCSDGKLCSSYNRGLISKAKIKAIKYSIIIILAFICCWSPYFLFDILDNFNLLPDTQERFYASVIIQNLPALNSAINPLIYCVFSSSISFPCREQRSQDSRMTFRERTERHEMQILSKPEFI
Tau ThT inhib: qHTS for Inhibitors of Tau Fibril Formation, Thioflavin T Binding; Microtubule-associated protein tau (Homo sapiens), P10636; recombinant tau K18 P301L, heparin-induced fibrillization, ThT fluorescence; Potency, µM (titrated, usually from 57.4 µM), without a hit: at the highest dose activity, negative = inhibition, most hits filed as inhibitors; actives 2.1% (n = 270,000); also: potency is read from the fitted curve at half-maximal effect; nearly all actives have a fitted effect of over 55% in size
Target sequence (P10636 561-689 P618L limits assumed): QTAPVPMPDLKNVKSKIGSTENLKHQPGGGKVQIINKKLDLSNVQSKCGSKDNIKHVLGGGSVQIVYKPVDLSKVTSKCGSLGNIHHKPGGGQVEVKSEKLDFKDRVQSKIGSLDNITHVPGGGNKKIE
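In this qHTS, human K18 P301L tau is incubated with compound and heparin for 6 hr at 37 C, and Thioflavin T fluorescence then reports fibril load.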
KDM4E inh: qHTS Assay for Inhibitors of Human Jumonji Domain Containing 2E (JMJD2E); Potency, µM (top dose mostly 57.1 µM), for the others: top-dose activity change, negative = inhibition, hits mostly inhibitors; actives 1.6% (n = 230,000); Lysine-specific demethylase 4E (Homo sapiens), B2RXH2; JMJD2E catalytic domain, FDH-coupled NADH fluorescence (FDH is formaldehyde dehydrogenase); AID 2147, 2009; active = well fitted inhibition curve with a large enough effect, not every such curve was filed as active; inconclusive = small, poorly fitted or top-dose-only effect, or another doubt; inactive = no such curve, though single readings can be large or run the other way;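 also: potency is read from the fitted curve at half-maximal effect; 0% = wells with enzyme and -100% = buffer wells without enzyme; nearly all actives have a fitted effect of over 50% in size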
Tau FP inhib: qHTS for Inhibitors of Tau Fibril Formation, Fluorescence Polarization. Potency, µM (highest dose often 57.7 µM), without a hit: top-dose activity, negative = inhibition, most hits filed as inhibitors. AID 1468, 2008. K18 P301L tau heparin fibrillization, Alexa594 FP, 6 h. actives 0.39% (n = 280,000). Microtubule-associated protein tau (Homo sapiens), P10636; also: potency is read from the fitted curve at half-maximal effect; nearly all actives have a fitted effect of over 55% in size
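K18 P301L tau (15 uM unlabeled/0.24 uM Alexa 594-labeled, final) + compound + heparin 20 uM final; 100 mM NaOAc pH 7; 6 hr 37 C; ThT 30 uM final added, 1 hr RT; FP ex 555/em 632 nm.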
Tau fluor cs: Counterscreen qHTS for Inhibitors of Tau Fibril Formation, Fluorescence Polarization | tau K18 P301L Alexa594 fluorescence, heparin fibrillization | Potency, µM (series often up to 57.7 µM), for inactives: at the top dose activity change, negative = decrease | actives 0.93% (n = 280,000) | AID 1463, 2008; also: potency is read from the fitted curve at half-maximal effect; nearly all actives have a fitted effect of over 55% in size
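Human tau K18 P301L (15 uM unlabeled, 0.24 uM Alexa 594-labeled) in 100 mM sodium acetate pH 7 with 20 uM heparin, 6 hr at 37 C. ThT 30 uM added, 1 hr ambient; Alexa 594 FP and total fluorescence read at 555/632 nm.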
PNC inhibitor: High Content Assay for Compounds that inhibit the Assembly of the Perinucleolar Compartment; PC3M PTB-GFP, PNC prevalence imaging, 16 h; active compounds read low; activity change (PNC), negative = inhibition, % at 10 µM; actives 3.1% (n = 140,000); AID 2417, 2010;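 active = readout at or below -70, meaning at least 70% loss of cells showing the perinucleolar compartment, a nuclear body marking cancer cells; inconclusive = readout between -30 and a set limit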;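 also: plate controls were DMSO wells for no effect and camptothecin positive control wells for full effect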
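Compounds are pinned in duplicate onto adhered PC3M cells stably expressing GFP-tagged PTB and incubated 16 h at 37 C. Cells are then fixed, nuclei stained with Hoechst, and PNC-positive cells counted.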
Numbers without * were called inactive; [ ] = another dose, or the depositor's remark. Most compounds without a hit are left out; they make up all but 5.1% or so of the library. Unless noted, calls follow the shape of the dose curve; as a rule, active = well fitted curve in the direction sought with a large enough effect; inconclusive = small, poorly fitted or top-dose-only effect, or another doubt; inactive = no such curve, though single readings can be large; an effect the other way counts as inactive or inconclusive. Unless noted, % is scaled to controls: 0 for no effect and ±100 for the full control effect.

COc1ccc(C(=O)Nc2cc3c(oc2=O)CCCC3=O)cc1 was read as NPSR antag 4.7%, Tau ThT inhib 3.4%, KDM4E inh 7.3%, Tau FP inhib -2.7% and Tau fluor cs 1.2%.
`O=C(/C=C/c1ccccc1)Nc1ncn[nH]1` gave NPSR antag 2.4%[46.1 µM], Tau ThT inhib 10µM*, KDM4E inh -9.5%, Tau FP inhib inconclusive, Tau fluor cs -18.6% and PNC inhibitor 46.2.
Screening O=C(N/N=C/c1c[nH]c2ccccc12)c1cc(-c2ccc(-c3ccccc3)cc2)n[nH]1 returned NPSR antag inconclusive, Tau ThT inhib inconclusive, KDM4E inh inconclusive, Tau FP inhib 5.1%, Tau fluor cs 12.6µM*[quencher] and PNC inhibitor -13.3.
`CCOC(=O)c1cnc(SC)nc1Sc1ccccc1Cl` gave NPSR antag -6.0%[46.1 µM], Tau ThT inhib inconclusive, KDM4E inh 1.2%, Tau FP inhib -8.6%, Tau fluor cs -27.1% and PNC inhibitor -104.0*.
`CCCC(=O)OCCNc1cc(SCCC(=O)OC)c2nonc2c1[N+](=O)[O-]` gave NPSR antag -1.3%[46.1 µM], Tau ThT inhib -1.4%, KDM4E inh -1.6%, Tau FP inhib -2.3%, Tau fluor cs -6.1% and PNC inhibitor -12.1.
C=Cc1c(C)/c2[n-]/c1=C\c1[n-]c(c(CC)c1C)/C=c1\[n-]c3c(c1C)C(=O)C(C(=O)[O-])C=3c1[n-]c(c(C)c1CCC(=O)[O-])\C=2.[Cu].[Na+].[Na+] (stereo not given) was read as Tau ThT inhib 14.1µM*, KDM4E inh 7.94µM*, Tau FP inhib 20µM* and Tau fluor cs 11.2µM*[quencher].
Screening COc1ccccc1N1CCN(C(=O)c2cc3ccc4ccc(C)[nH]c4c3n2)CC1 returned Tau ThT inhib inconclusive, Tau FP inhib 12.0% and Tau fluor cs -17.2%.
Cc1cc(/C=N/Nc2nc(N)ncc2[N+](=O)[O-])c(C)n1-c1ccccc1F was read as NPSR antag -13.3%, Tau ThT inhib 15.8µM*, KDM4E inh -8.6%, Tau FP inhib 5.7% and Tau fluor cs -24.2%.
`COCCCNC(=O)c1c[nH]c2ccc(S(=O)(=O)N3CCc4ccccc43)cc2c1=O` gave NPSR antag -41.3%, Tau ThT inhib 9.8%, KDM4E inh -0.5%, Tau FP inhib 28.2µM* and Tau fluor cs inconclusive.
For COc1ccc(-c2c3c([nH]c(=S)c2C#N)CCC3)cc1 the results were NPSR antag 1µM*, Tau ThT inhib inconclusive, KDM4E inh inconclusive, Tau FP inhib -2.2%, Tau fluor cs -7.4% and PNC inhibitor inconclusive.
For CCOC(=O)C1CCN(c2nc3ccccc3nc2C(C#N)C(=O)OC(C)C)CC1 (stereo not given) the results were NPSR antag inconclusive, Tau ThT inhib -13.5%, KDM4E inh inconclusive, Tau FP inhib -6.9%, Tau fluor cs -14.5% and PNC inhibitor -21.0.
`O=C(Nc1cccc(S(=O)(=O)N2CCCCC2)c1)c1ccc2ncsc2c1` gave NPSR antag -42.3%, KDM4E inh inconclusive, Tau FP inhib inconclusive and Tau fluor cs 20µM*[quencher].
Cc1nc2sccn2c(=O)c1S(=O)(=O)NCc1ccc(F)cc1 was read as Tau ThT inhib -6.9%, Tau FP inhib -7.8% and Tau fluor cs -10.2%.
O=C(NCc1cccs1)c1cc(-c2ccc(O)cc2)on1 was read as NPSR antag 1.4%, KDM4E inh inconclusive, Tau FP inhib -8.4% and Tau fluor cs 1.0%.
CC(=O)Nc1nc(-c2ccccc2)ns1 was read as NPSR antag -1.4%[46.1 µM], Tau ThT inhib -10.6%, KDM4E inh 6.8%, Tau FP inhib -2.7%, Tau fluor cs -8.9% and PNC inhibitor -100.0*.
Screening COc1ccc(NC(=O)/C(Cl)=C(/Cl)S(=O)Cc2ccccc2)cn1 (stereo not given) returned NPSR antag 1.26µM*, Tau ThT inhib inconclusive, KDM4E inh -8.5%, Tau FP inhib inconclusive, Tau fluor cs -12.8% and PNC inhibitor inconclusive.
Screening CCC(C)N1C(=O)/C(=C/c2c(NCCCOC(C)C)nc3c(C)cccn3c2=O)SC1=S (stereo not given) returned NPSR antag -10.4%[46.1 µM], Tau ThT inhib inconclusive, KDM4E inh inconclusive, Tau FP inhib 25.1µM*, Tau fluor cs 0.8% and PNC inhibitor 15.8.
For Cc1cccc(N/N=C/c2ccc(O)c(O)c2O)c1 the results were NPSR antag 6.2%, Tau ThT inhib 10µM*, KDM4E inh 3.16µM*, Tau FP inhib 15.8µM* and Tau fluor cs inconclusive.
`O=C(CCC1N=C2c3ccccc3N=C(SCc3ccccc3Cl)N2C1=O)N1CCN(c2ccccc2)CC1` (stereo not given) gave Tau ThT inhib inconclusive, Tau FP inhib -6.6% and Tau fluor cs -19.8%.
CC1=C(C(=O)OC(C)C)C2(O)C(=O)c3ccccc3C2(O)N1 (stereo not given) was read as NPSR antag 3.5%[46.1 µM], Tau ThT inhib 7.08µM*, KDM4E inh inconclusive, Tau FP inhib inconclusive, Tau fluor cs -23.2% and PNC inhibitor inconclusive.
For COc1cc(NC(=O)COC(=O)Cc2ccc(-c3ccccc3)cc2)cc(OC)c1 the results were NPSR antag -2.0%, Tau ThT inhib 12.2%, KDM4E inh 4.8%, Tau FP inhib 3.5%, Tau fluor cs 9.0% and PNC inhibitor -102.4*.
`CCC(=O)Nc1sc2c(c1C(N)=O)CCC2` gave NPSR antag -13.6%[46.1 µM], Tau ThT inhib -3.7%, KDM4E inh inconclusive, Tau FP inhib 7.6%, Tau fluor cs 1.1% and PNC inhibitor -100.0*.
Screening Cn1cccc1/C=C1\SC(=S)N(Nc2ccccc2)C1=O returned NPSR antag 55.5%, Tau ThT inhib 3.55µM*, KDM4E inh -2.5%, Tau FP inhib 3.7% and Tau fluor cs inconclusive.
Cc1ccc(S(=O)(=O)Nc2cc3c(cc2C)n(C)c(=O)c(=O)n3C)c(C)c1 was read as Tau ThT inhib 3.1%, Tau FP inhib 0.0% and Tau fluor cs 7.9%.
For Nc1nc2ccccc2n1C(=O)c1ccccc1 the results were NPSR antag -8.2%, Tau ThT inhib 5.8%, KDM4E inh -5.6%, Tau FP inhib 1.6% and Tau fluor cs 3.4%.

High-throughput results as filed in PubChem BioAssay.
